In PubChem BioAssay (EPA / NIEHS):
“And” between values parts separate entries of the source, which are not always exact repeats. Equal values may be shown once. Where a structure was tested more than once in an assay, its records may differ in their call. The source made the active and inactive calls. The calls were made as follows: active = hit-call score of the fitted dose curve at least 0.9, where 1 is the maximum; inactive = score below 0.9.

Biological target: Paired box protein Pax-6 (Homo sapiens) (UniProt P26367)
Assay: ATG_Pax6_CIS: Attagene CIS-FACTORIAL HepG2 Assay for human Paired Box 6 (PAX6) (AID 2282956)
Conditions: HepG2 CIS-FACTORIAL PAX6 reporter transcription, RNA readout; actives raise or lower the signal
Procedure: ATG_CIS is a cell-based, multiplexed-readout assay that uses HepG2, a human liver cell line, with measurements taken at 24 hours after chemical dosing in a 24-well plate.ATG_Pax6_CIS is one of 52 assay component(s) measured or calculated from the ATG_CIS assay. It is designed to make measurements of mRNA induction, a form of inducible reporter, as detected with fluorescence intensity signals by Reverse transcription polymerase chain reaction (RT-PCR) and Capillary electrophoresis technology.Data from the assay component ATG_Pax6_CIS was analyzed into 1 assay endpoint. This assay endpoint, ATG_Pax6_CIS, was analyzed with bidirectional fitting relative to DMSO as the negative control and baseline of activity. Using a type of inducible reporter, measures of mRNA for gain or loss-of-signal activity can be used to understand the reporter gene at the transcription factor-level as they relate to the gene PAX6. Furthermore, this assay endpoint can be referred to as a primary readout, because this assay has produced multiple assay endpoints where this one serves a reporter gene function. To generalize the intended target to other relatable targets, this assay endpoint is annotated to the dna binding intended target family, where the subfamily is paired box protein.
Human liver HepG2 cells are transiently transfected with multiple reporter transcription units (MRTUs) in 6-well plates using FuGene 6 reagent (Roche; 3 ml FuGene/1 mg DNA). The MRTU constructs are regulated by a cis-regulating element (promoter). […] A major difference between the CIS and TRANS system is that in CIS activities of endogenous TFs are measured, whereas the TRANS assay evaluates changes in activities of exogenous, chimeric NR-Gal4 proteins. […] At the end of 24 hour incubation, total RNA was isolated using TriZol reagent (Invitrogen). The isolated RNA is then reverse-transcribed using oligo(dT) primer and Mo-MLV reverse transcriptase (Invitrogen) with DNAse I (Ambion) treatment for 30 min. The one-tenth of the produced cDNA was amplified by PCR using Taq DNA polymerase (Invitrogen) and two reporter sequence-specific primers. The PCR products were fluorescently labeled by primer extension with 6-arboxyfluorescein (6-FAM) 5'-labeled reporter sequence-specific primer (2 min at 95 C, 20 s at 68 C and 10 min at 72 C) and these products were digested with 5U of HpaI (New England Biolabs) for 2h at 37 C. The fragments were purified using Qiaquick PCR columns (Qiagen), analyzed on an ABI 3130xL genetic analyzer (Applied Biosystems) with peak positions identified by using a set of X-rhodamine (ROX)-labeled MapMarker1000 molecular weight standards (BioVentures). The raw capillary electrophoresis data was processed using Attagraph software (Attagene).

Chain of Paired box protein Pax-6 (Homo sapiens) (P26367 whole entry, looked up): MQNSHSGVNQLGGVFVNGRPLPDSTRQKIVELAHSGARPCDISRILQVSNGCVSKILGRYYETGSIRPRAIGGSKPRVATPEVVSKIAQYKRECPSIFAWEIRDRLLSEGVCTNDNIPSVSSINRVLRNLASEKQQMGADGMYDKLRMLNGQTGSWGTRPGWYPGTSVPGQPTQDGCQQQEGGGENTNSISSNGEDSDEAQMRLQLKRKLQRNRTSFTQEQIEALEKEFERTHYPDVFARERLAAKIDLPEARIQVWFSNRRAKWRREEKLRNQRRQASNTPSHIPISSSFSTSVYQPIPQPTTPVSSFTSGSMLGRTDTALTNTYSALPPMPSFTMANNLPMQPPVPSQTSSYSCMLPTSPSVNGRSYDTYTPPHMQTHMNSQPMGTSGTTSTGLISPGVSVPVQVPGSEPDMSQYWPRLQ

| Compound | outcome | AC50 |
| --- | --- | --- |
| CCCN(CCC)C(=O)SCC | inactive |  |
| CCN(CC)C(=O)c1cccc(C)c1 | inactive |  |
| S=C(S)NCCNC(=S)S.[Mn+2].[S-]C([S-])=NCCN=C([S-])[S-].[Zn+2] | inactive | 9.92 µM (active) and 15 µM (active) and 12 µM (active) |
| CC(C)(c1ccc(O)cc1)c1ccc(O)cc1 | inactive | 105 µM (active) [middle of 4 runs] |
| OB(O)O | inactive |  |
| C#C[C@]1(O)CC[C@H]2[C@@H]3CCC4=CC(=O)CC[C@@H]4[C@H]3CC[C@@]21CC | inactive |  |
| C=CCOC(Cn1ccnc1)c1ccc(Cl)cc1Cl (stereo not given) |  | 50 µM (active) |
| COC(=O)c1ccccc1C(=O)O | inactive |  |
| CCCCC(CC)CN1C(=O)C2C3C=CC(C3)C2C1=O (stereo not given) | inactive |  |
| CCC(O)=C1C(=O)CC(C(=O)O)CC1=O (stereo not given) | inactive |  |
| CCCCC(CC)COC(=O)c1ccccc1C(=O)O (stereo not given) | inactive |  |
| CCCCOCCOCCOCc1cc2c(cc1CCC)OCO2 | inactive |  |
| CC(C)(C)[C@@H](O)[C@@H](Cc1ccc(Cl)cc1)n1cncn1 | inactive |  |
| CCCOC(=O)NCCCN(C)C | inactive |  |
| O=C(O)c1ccccc1 | inactive |  |
| CCCOC(=O)c1ccc(C(=O)OCCC)nc1 | inactive |  |
| COc1nc(C)nc(NC(=O)NS(=O)(=O)c2ccccc2OCCCl)n1 | inactive |  |
| CCN(Cc1c(F)cccc1Cl)c1c([N+](=O)[O-])cc(C(F)(F)F)cc1[N+](=O)[O-] |  | 7.64 µM (active) |
| C[C@]12C[C@H](O)[C@H]3[C@@H](CCC4=CC(=O)CC[C@@]43C)[C@@H]1CC[C@@H]2C(=O)CO | inactive |  |

| Compound | outcome | AC50 |
| --- | --- | --- |
| COC(=O)c1c(Cl)nn(C)c1S(=O)(=O)NC(=O)Nc1nc(OC)cc(OC)n1 | inactive |  |
| CCCCOC(=O)C(C)Oc1ccc(Oc2ccc(C(F)(F)F)cn2)cc1 (stereo not given) | inactive |  |
| CCOC(=O)C(C)Oc1ccc(Oc2cnc3cc(Cl)ccc3n2)cc1 (stereo not given) | inactive |  |
| Oc1ccc(C(c2ccc(O)cc2)C(Cl)(Cl)Cl)cc1 | inactive |  |
| S=C([S-])NCCNC(=S)[S-].[Mn+2] | inactive |  |
| CC1(C)C(C=C(Cl)Cl)C1C(=O)OCc1cccc(Oc2ccccc2)c1 (stereo not given) | inactive |  |
| COC(=O)c1ccc(CNS(C)(=O)=O)cc1S(=O)(=O)NC(=O)Nc1nc(OC)cc(OC)n1 | inactive |  |
| CCCCCOC(=O)COc1cc(N2C(=O)C3=C(CCCC3)C2=O)c(F)cc1Cl | inactive |  |
| CSC(=O)c1cccc2nnsc12 | inactive |  |
| CCCN(CCC)c1c([N+](=O)[O-])cc(C(F)(F)F)c(N)c1[N+](=O)[O-] | inactive |  |
| CC(C)CCCCCCc1ccc(O)cc1 | inactive | 17.9 µM (active) and 20.8 µM (active) and 19.9 µM (active) |
| CCC(C)OC(=O)N1CCCCC1CCO (stereo not given) | inactive |  |
| Cc1nn(C)c(Oc2ccccc2)c1C=NOCc1ccc(C(=O)OC(C)(C)C)cc1 |  | 1.88 µM (active) |
| O=C(O)C1(C(=O)Nc2ccc(Cl)cc2Cl)CC1 | inactive |  |
| CCSC(=O)N(CC(C)C)CC(C)C | inactive |  |
| C#CCOC(=O)[C@@H](C)Oc1ccc(Oc2ncc(Cl)cc2F)cc1 | inactive |  |
| CCCCOC(=O)[C@@H](C)Oc1ccc(Oc2ccc(C(F)(F)F)cn2)cc1 | inactive |  |
| CCOC(=O)[C@H](C)Oc1ccc(Oc2nc3ccc(Cl)cc3o2)cc1 | inactive |  |
